# Assay results: PubChem BioAssay (EPA / NIEHS)
# Values joined by “and” are separate entries in the source; they are usually repeats but may differ in a detail not shown here. Equal values may be shown once. Active and inactive are the calls of the source. How the source made its calls: active means hit-call score of the fitted dose curve at least 0.9, where 1 is the maximum; inactive means score below 0.9.
# Experiments:
# [1] = BSK_BT_PBMCCytotoxicity: PBMC Cytotoxicity Assessment in the BioMAP Diversity Plus: BT Assay (AID 2284225); conditions: primary human B cells with PBMC;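 further: PBMC viability measured by Alamar Blue dye reduction fluorescence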
# Procedure, shortened: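 75,000 cells/well; cpd 1 h → SEB + TSST-1 (20 ng/mL final each) → 90 h → Alamar Blue 6 h → fluor. 546/580 nm. DMSO = neg. control/baseline.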
# [2] = read-out: Secreted IgG (sIgG), gene 3500; assay: BSK_BT_sIgG: BioMAP Diversity Plus: BT Assay for Secreted IgG (sIgG) Biomarker Activity (AID 2284226); conditions: primary human B cells with PBMC
# Procedure, shortened: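 B cells co-cultured with PBMC were dosed with chemical and secreted IgG quantified by ELISA at 24 h. Activity was fitted in the positive direction relative to DMSO as negative control and baseline.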
# [3] = BSK_BT_Bcell_Proliferation: Viability Assessment in the BioMAP Diversity Plus: BT Assay for B cell Proliferation (AID 2284227); conditions: primary human B cells with PBMC
# Procedure, shortened: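 SRB-based protein staining (0.1% SRB after 10% TCA fixation, 560 nm) quantifies proliferation in human B cells co-cultured with PBMC, 72 h post-dosing, with signal gain scored relative to DMSO negative control.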
# [4] = read-out: Interleukin 6 (IL6), IL6 (gene 3569); assay: BSK_BT_xIL6: BioMAP Diversity Plus: BT Assay for Interleukin 6 (IL6) Biomarker Activity (AID 2284228); conditions: primary human B cells with PBMC
# Procedure, shortened: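 Secreted IL-6 in the primary human B cell plus PBMC system, measured by Luminex at 24 h post-chemical, DMSO as baseline. Alamar Blue viability: 75,000 cells/well, chemical 1 h before SEB/TSST-1 (20 ng/mL each), 90 h, then 6 h dye.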
# [5] = read-out: Interleukin 17A (IL17A), IL17A (gene 3605); assay: BSK_BT_xIL17A: BioMAP Diversity Plus: BT Assay for Interleukin 17A (IL17A) Biomarker Activity (AID 2284229); conditions: primary human B cells with PBMC
# Procedure, shortened: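 Luminex xMAP quantification of secreted IL-17A after 24 h chemical exposure of a primary human B cell/PBMC co-culture. Signal increases fitted relative to DMSO negative control.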
# [6] = read-out: Tumor necrosis factor (Homo sapiens) (UniProt P01375); assay: BSK_BT_xTNFa: BioMAP Diversity Plus: BT Assay for Tumor necrosis factor alpha (TNF-alpha) Biomarker Activity (AID 2284230); conditions: primary human B cells with PBMC
# Procedure, shortened: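 Compounds were added to a B cell plus PBMC co-culture, and after 24 h secreted TNF-alpha was quantified with Luminex xMAP technology, with responses fitted upward from the DMSO control.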
# [7] = read-out: Vascular cell adhesion molecule 1 (VCAM1), VCAM1 (gene 7412); assay: BSK_MyoF_VCAM1: BioMAP Diversity Plus: MyoF Assay for Vascular cell adhesion molecule 1 (VCAM1) Biomarker Activity (AID 2284231); conditions: primary human lung fibroblasts
# Procedure, shortened: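 ELISA readout of VCAM-1 on human lung fibroblast cultures 24 hours after dosing, analyzed for signal gain relative to DMSO. Overt cytotoxicity was checked by sulforhodamine B total-protein staining in parallel cultures.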
# [8] = read-out: Collagen I, COL1A1 (gene 1277); assay: BSK_MyoF_CollagenI: BioMAP Diversity Plus: MyoF Assay for Collagen I Biomarker Activity (AID 2284238); conditions: primary human lung fibroblasts
# Procedure, shortened: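 Collagen I levels measured by ELISA on human lung fibroblast cultures 24 h post-dosing, with curve fitting in the positive direction relative to DMSO; SRB staining of parallel wells marked cytotoxicity.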
# [9] = read-out: Collagen III, COL3A1 (gene 1281); assay: BSK_MyoF_CollagenIII: BioMAP Diversity Plus: MyoF Assay for Collagen III Biomarker Activity (AID 2284239); conditions: primary human lung fibroblasts
# Procedure, shortened: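 Collagen III biomarker quantified by ELISA in human lung fibroblast cultures 24 h after dosing. Activity fitted in the positive direction against DMSO as baseline.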
# Tumor necrosis factor (Homo sapiens), sequence (P01375 whole entry, looked up): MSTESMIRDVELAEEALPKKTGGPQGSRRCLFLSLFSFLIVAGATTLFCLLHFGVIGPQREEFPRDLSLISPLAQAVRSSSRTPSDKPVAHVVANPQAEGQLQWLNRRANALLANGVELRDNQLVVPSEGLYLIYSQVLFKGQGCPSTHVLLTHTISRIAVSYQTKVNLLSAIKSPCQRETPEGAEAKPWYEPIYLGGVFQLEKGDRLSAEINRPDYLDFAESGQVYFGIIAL
compound,measurement,setting,value
C#C[C@]1(O)CC[C@H]2[C@@H]3CCc4cc(OC)ccc4[C@H]3CC[C@@]21C,outcome,[1],inactive
same,AC50,[2],7.71 µM (active)
same,AC50,[3],29.6 µM (active)
same,outcome,[4],inactive
same,outcome,[5],inactive
same,AC50,[6],20 µM (active)
same,outcome,[7],inactive
same,outcome,[8],inactive
same,outcome,[9],inactive
C=C(C)C(=O)OCCC(F)(F)C(F)(F)C(F)(F)C(F)(F)C(F)(C(F)(F)F)C(F)(F)F,outcome,[1],inactive
same,outcome,[4],inactive
same,outcome,[5],inactive
same,outcome,[6],inactive
same,outcome,[7],inactive
same,outcome,[8],inactive
same,outcome,[9],inactive
FC(F)(Br)C(F)(F)C(F)(F)C(F)(F)C(F)(F)C(F)(F)Br,outcome,[1],inactive
same,outcome,[3],inactive
same,outcome,[4],inactive
same,outcome,[5],inactive
same,outcome,[6],inactive
same,outcome,[7],inactive
same,outcome,[8],inactive
CCCCCCCCCCCCCCCC[N+](C)(C)Cc1ccccc1,AC50,[1],5.2 µM (active)
same,AC50,[4],9.92 µM (active)
same,AC50,[5],2.84 µM (active)
same,AC50,[6],5.5 µM (active)
same,AC50,[7],2.1 µM (active)
same,AC50,[8],0.987 µM (active)
NC(=O)C(F)(F)C(F)(F)C(F)(F)C(F)(F)F,outcome,[1],inactive
same,outcome,[3],inactive
same,outcome,[4],inactive
same,outcome,[5],inactive
same,outcome,[6],inactive
same,outcome,[7],inactive
same,outcome,[8],inactive
same,outcome,[9],inactive
O[Si](c1ccccc1)(c1ccccc1)c1ccccc1,outcome,[1],inactive
same,AC50,[3],27.3 µM (active)
same,outcome,[4],inactive
same,AC50,[5],28.9 µM (active)
same,AC50,[6],38.2 µM (active)
same,outcome,[7],inactive
same,AC50,[8],31.3 µM (active)
O=C(O)C=C(C(F)(F)F)C(F)(F)F,outcome,[1],inactive
same,outcome,[4],inactive
same,outcome,[5],inactive
same,AC50,[6],30 µM (active) and 34.9 µM (active)
same,AC50,[7],21.8 µM (active) and 16.2 µM (active)
same,outcome,[8],inactive
same,outcome,[9],inactive
O=C(Cl)C(F)(F)C(F)(F)C(F)(F)C(F)(F)C(F)(F)C(F)(F)C(F)(F)C(F)(F)F,outcome,[1],inactive
same,outcome,[4],inactive
same,outcome,[5],inactive
same,outcome,[6],inactive
same,AC50,[7],27.2 µM (active) and 45.4 µM (active) and 44.1 µM (active)
same,AC50,[8],41.3 µM (active) and 41.8 µM (active) and 44.2 µM (active)
same,AC50,[9],22.5 µM (active) and 23.5 µM (active) and 24.7 µM (active)
CO[Si](OC)(c1ccccc1)c1ccccc1,outcome,[1],inactive
same,outcome,[4],inactive
same,outcome,[5],inactive
same,outcome,[6],inactive
same,AC50,[7],32.8 µM (active)
same,AC50,[8],31.6 µM (active)
same,AC50,[9],31.6 µM (active)
FC1CC(F)(F)C(F)(F)C1(F)F (configuration not stated),outcome,[1],inactive
same,outcome,[3],inactive
same,outcome,[4],inactive
same,outcome,[5],inactive
same,outcome,[6],inactive
same,outcome,[7],inactive
same,outcome,[8],inactive
OCC(F)(F)C(F)(F)C(F)(F)F,outcome,[1],inactive
same,outcome,[4],inactive
same,outcome,[5],inactive
same,outcome,[6],inactive
same,outcome,[7],inactive
same,outcome,[8],inactive
C=C(C)C(=O)OCC(F)(F)C(F)(F)C(F)(F)C(F)(F)C(F)(F)C(F)(F)C(F)(F)F,outcome,[1],inactive
same,outcome,[4],inactive
same,outcome,[5],inactive
same,outcome,[6],inactive
same,outcome,[7],inactive
same,outcome,[8],inactive
FC(F)(F)C(F)(F)C(F)(F)C(F)(F)C(F)(F)C(F)(F)C(F)(F)I,outcome,[1],inactive
same,outcome,[3],inactive
same,outcome,[4],inactive
same,outcome,[5],inactive
same,outcome,[6],inactive
same,AC50,[7],4.15 µM (active) and 4.24 µM (active)
same,AC50,[8],4.56 µM (active) and 3.16 µM (active)
O=C(O)C(F)(F)C(F)(F)C(F)(F)C(F)(F)C(F)(F)C(F)(F)C(F)(F)C(F)(F)C(F)(F)C(F)(F)C(F)(F)C(F)(F)C(F)(F)F,outcome,[1],inactive
same,outcome,[4],inactive
same,outcome,[5],inactive
same,outcome,[6],inactive
same,outcome,[7],inactive
same,outcome,[8],inactive
same,outcome,[9],inactive
CCCCNc1ccccc1,outcome,[1],inactive
same,outcome,[3],inactive
same,outcome,[4],inactive
same,outcome,[5],inactive
same,outcome,[6],inactive
same,outcome,[7],inactive
same,outcome,[8],inactive
FC(F)(F)C(F)(F)CNCC(F)(F)C(F)(F)F,outcome,[1],inactive
same,outcome,[4],inactive
same,outcome,[5],inactive
same,outcome,[6],inactive
same,outcome,[7],inactive
same,outcome,[8],inactive
O=C(O)C(F)(F)C(F)(F)C(F)(F)C(F)(F)F,outcome,[1],inactive
same,outcome,[4],inactive
same,outcome,[5],inactive
same,outcome,[6],inactive
same,outcome,[7],inactive
same,outcome,[8],inactive
O=S(=O)(O)C(F)(F)C(F)(F)C(F)(F)C(F)(F)C(F)(F)C(F)(F)C(F)(F)F,outcome,[1],inactive
same,outcome,[2],inactive
same,outcome,[4],inactive
same,outcome,[5],inactive
same,outcome,[6],inactive
same,outcome,[7],inactive
same,outcome,[8],inactive
same,outcome,[9],inactive
CCCCOCCOCCOC(=O)CCCCC(=O)OCCOCCOCCCC,outcome,[1],inactive
same,outcome,[3],inactive
same,outcome,[4],inactive
same,outcome,[5],inactive
same,outcome,[6],inactive
same,outcome,[7],inactive
same,outcome,[8],inactive
same,outcome,[9],inactive
FC(F)(F)C(F)(F)C(F)(F)C(F)(F)C(F)(F)CCI,outcome,[1],inactive
same,outcome,[2],inactive
same,outcome,[4],inactive
same,outcome,[5],inactive
same,outcome,[6],inactive
same,outcome,[7],inactive
same,outcome,[8],inactive
same,outcome,[9],inactive
C=CC(F)(F)C(F)(F)C(F)(F)C(F)(F)C(F)(F)C(F)(F)C(F)(F)C(F)(F)F,outcome,[1],inactive
same,outcome,[3],inactive
same,outcome,[4],inactive
same,outcome,[5],inactive
same,outcome,[6],inactive
same,outcome,[7],inactive
same,outcome,[8],inactive
CS(C)(=O)=O,outcome,[1],inactive
same,outcome,[4],inactive
same,outcome,[5],inactive
same,outcome,[6],inactive
same,outcome,[7],inactive
same,outcome,[8],inactive
C=CC/C=C/C/C=C/C/C=C/C,outcome,[1],inactive
same,outcome,[4],inactive
same,outcome,[5],inactive
same,outcome,[6],inactive
same,outcome,[7],inactive
same,outcome,[8],inactive
Cc1ccc(S(=O)(=O)OCC(F)(F)C(F)(F)C(F)(F)C(F)(F)C(F)(F)C(F)F)cc1,outcome,[1],inactive
same,outcome,[3],inactive
same,outcome,[4],inactive
same,outcome,[5],inactive
same,outcome,[6],inactive
same,outcome,[7],inactive
same,outcome,[8],inactive
same,outcome,[9],inactive
FC(F)(F)C(F)(F)C(F)(F)CI,outcome,[1],inactive
same,outcome,[3],inactive
same,outcome,[4],inactive
same,outcome,[5],inactive
same,outcome,[6],inactive
same,outcome,[7],inactive
same,outcome,[8],inactive
same,outcome,[9],inactive
OCCCC(F)(F)C(F)(F)C(F)(F)F,outcome,[1],inactive
same,outcome,[3],inactive
same,outcome,[4],inactive
same,outcome,[5],inactive
same,outcome,[6],inactive
same,outcome,[7],inactive
same,outcome,[8],inactive
CC(=O)Nc1ccc(N=Nc2cc(C)ccc2O)cc1,outcome,[1],inactive
same,outcome,[3],inactive
same,AC50,[4],0.016 µM (active)
same,outcome,[5],inactive
same,outcome,[6],inactive
same,AC50,[7],20 µM (active)
same,outcome,[8],inactive
O=C(O)C(F)(OC(F)(F)C(F)(OC(F)(F)C(F)(OC(F)(F)C(F)(F)C(F)(F)F)C(F)(F)F)C(F)(F)F)C(F)(F)F (configuration not stated),outcome,[1],inactive
same,outcome,[4],inactive
same,outcome,[5],inactive
same,outcome,[6],inactive
same,outcome,[7],inactive
same,outcome,[8],inactive
O=C(O)C(F)(OC(F)(F)C(F)(OC(F)(F)C(F)(F)C(F)(F)F)C(F)(F)F)C(F)(F)F (configuration not stated),outcome,[1],inactive
same,outcome,[3],inactive
same,outcome,[4],inactive
same,outcome,[5],inactive
same,outcome,[6],inactive
same,outcome,[7],inactive
same,outcome,[8],inactive
CCc1c(Br)c(Br)c(Br)c(Br)c1Br,outcome,[1],inactive
same,outcome,[3],inactive
same,outcome,[4],inactive
same,outcome,[5],inactive
same,outcome,[6],inactive
same,AC50,[7],20 µM (active)
same,outcome,[8],inactive
C=CC(F)(F)C(F)(F)C(F)(F)C(F)(F)C(F)(F)C(F)(F)C(F)(F)C(F)(F)C=C,outcome,[1],inactive
same,outcome,[4],inactive
same,outcome,[5],inactive
same,outcome,[6],inactive
same,outcome,[7],inactive
same,outcome,[8],inactive
O=C(O)C(F)(F)C(F)(F)F,outcome,[1],inactive
same,outcome,[4],inactive
same,outcome,[5],inactive
same,outcome,[6],inactive
same,outcome,[7],inactive
same,outcome,[8],inactive
same,outcome,[9],inactive
FC(F)(F)C(F)(F)C(F)(F)C(F)(F)C(F)(F)C(F)(F)CCS,outcome,[1],inactive
same,outcome,[3],inactive
same,outcome,[4],inactive
same,outcome,[5],inactive
same,outcome,[6],inactive
same,outcome,[7],inactive
same,outcome,[8],inactive
O=C(CC(=O)C(F)(F)C(F)(F)F)C(F)(F)F,outcome,[1],inactive
same,outcome,[2],inactive
same,outcome,[4],inactive
same,outcome,[5],inactive
same,outcome,[6],inactive
same,outcome,[7],inactive
same,outcome,[8],inactive
same,outcome,[9],inactive
COC(=O)CCC(F)(F)C(F)(F)C(F)(F)C(F)(F)F,outcome,[1],inactive
same,outcome,[4],inactive
same,outcome,[5],inactive
same,outcome,[6],inactive
same,outcome,[7],inactive
same,outcome,[8],inactive
O=S(=O)(OCCOC(F)(F)F)C(F)(F)F,outcome,[1],inactive
same,outcome,[3],inactive
same,outcome,[4],inactive
same,outcome,[5],inactive
same,outcome,[6],inactive
same,outcome,[7],inactive
same,outcome,[8],inactive
same,outcome,[9],inactive
